Measurements reported in PubChem BioAssay AID1159580 (chemical genetic matrix, 2015).
In all, about 5,500 compounds went through this assay and about 2,000 (36%) were called active. Not shown: some 18% with an inconclusive outcome. Rule as the data show it: active = normalized growth mostly below about 0.91 (no sharp cut-off); inconclusive = no clear call, values can overlap the other calls; inactive = mostly above about 0.92. This is one part of the list.

Experiment: chemical genetic growth profiling, strain panel (AID 1159580);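 also: tested at 20 µM; growth read once vehicle control cultures reached saturation at 30 °C; 1 = growth at the plate median or of vehicle wells; lower values mean less growth of the strain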
Details: growth OD

Measured: normalized growth

COc1ccc(-c2oc3cc(O[C@H]4O[C@H](CO)[C@@H](O)[C@H](O)[C@H]4O)c(OC)c(O)c3c(=O)c2OC)cc1O
inactive: S. cerevisiae deletion strains, locus YAL013W, strain DEP1, active compounds read low 1.02 | S. cerevisiae deletion strains, locus YAL021C, strain ccr4, active compounds read low 1.01 | S. cerevisiae deletion strains, locus YAL026C, strain drs2, active compounds read low 0.996 | S. cerevisiae deletion strains, locus YAL030W, strain snc1, active compounds read low 1 | S. cerevisiae deletion strains, locus YBL061C, strain skt5, active compounds read low 0.996 | S. cerevisiae deletion strains, locus YBR009C, strain hhf1, active compounds read low 0.997 | S. cerevisiae deletion strains, locus YBR021W, strain FUR4, active compounds read low 1 | S. cerevisiae deletion strains, locus YBR023C, strain chs3, active compounds read low 0.992 | S. cerevisiae deletion strains, locus YBR171W, strain sec66, active compounds read low 0.99 | S. cerevisiae deletion strains, locus YBR229C, strain ROT2, active compounds read low 1 | S. cerevisiae deletion strains, locus YBR231C, strain swc5, active compounds read low 0.99 | S. cerevisiae deletion strains, locus YBR279W, strain paf1, active compounds read low 1 | S. cerevisiae deletion strains, locus YCL011C, strain gbp2, active compounds read low 1 | S. cerevisiae deletion strains, locus YCL016C, strain dcc1, active compounds read low 1 | S. cerevisiae deletion strains, locus YCL029C, strain bik1, active compounds read low 0.969 | S. cerevisiae deletion strains, locus YCL061C, strain MRC1, active compounds read low 0.998 | S. cerevisiae deletion strains, locus YCL069W, strain vba3, active compounds read low 0.999 | S. cerevisiae deletion strains, locus YCR088W, strain abp1, active compounds read low 0.996 | S. cerevisiae deletion strains, locus YDL005C, strain med2, active compounds read low 1.01 | S. cerevisiae deletion strains, locus YDL035C, strain GPR1, active compounds read low 0.991 | S. cerevisiae deletion strains, locus YDL040C, strain nat1, active compounds read low 0.994 | S. cerevisiae deletion strains, locus YDL074C, strain BRE1, active compounds read low 0.925 | S. cerevisiae deletion strains, locus YDL101C, strain DUN1, active compounds read low 0.997 | S. cerevisiae deletion strains, locus YDL134C, strain PPH21, active compounds read low 0.982 | S. cerevisiae deletion strains, locus YDL185W, strain tfp1, active compounds read low 0.984 | S. cerevisiae deletion strains, locus YDL192W, strain arf1, active compounds read low 0.961 | S. cerevisiae deletion strains, locus YDR001C, strain nth1, active compounds read low 1 | S. cerevisiae deletion strains, locus YDR069C, strain doa4, active compounds read low 1 | S. cerevisiae deletion strains, locus YDR101C, strain arx1, active compounds read low 0.97 | S. cerevisiae deletion strains, locus YDR137W, strain rgp1, active compounds read low 0.905 | S. cerevisiae deletion strains, locus YDR159W, strain sac3, active compounds read low 1 | S. cerevisiae deletion strains, locus YDR162C, strain NBP2, active compounds read low 0.983 | S. cerevisiae deletion strains, locus YDR195W, strain ref2 1.01 | S. cerevisiae deletion strains, locus YDR297W, strain sur2, active compounds read low 0.989 | S. cerevisiae deletion strains, locus YDR318W, strain mcm21, active compounds read low 0.962 | S. cerevisiae deletion strains, locus YDR334W, strain swr1, active compounds read low 0.996 | S. cerevisiae deletion strains, locus YDR335W, strain msn5, active compounds read low 1 | S. cerevisiae deletion strains, locus YDR388W, active compounds read low 0.971 | S. cerevisiae deletion strains, locus YDR392W, strain spt3, active compounds read low 0.897 | S. cerevisiae deletion strains, locus YDR502C, strain sam2, active compounds read low 0.956 | S. cerevisiae deletion strains, locus YEL003W, strain gim4, active compounds read low 0.996 | S. cerevisiae deletion strains, locus YEL037C, strain rad23, active compounds read low 0.994 | S. cerevisiae deletion strains, locus YEL061C, strain CIN8 (second series), active compounds read low 1 | S. cerevisiae deletion strains, locus YEL061C, strain CIN8, active compounds read low 0.981 | S. cerevisiae deletion strains, locus YER015W, strain faa2, active compounds read low 1.01 | S. cerevisiae deletion strains, locus YER016W, strain bim1, active compounds read low 0.997 | S. cerevisiae deletion strains, locus YER110C, active compounds read low 0.964 | S. cerevisiae deletion strains, locus YER111C, strain swi4, active compounds read low 1 | S. cerevisiae deletion strains, locus YER155C, strain BEM2 (second series), active compounds read low 0.998 | S. cerevisiae deletion strains, locus YER155C, strain BEM2, active compounds read low 1.01 | S. cerevisiae deletion strains, locus YER167W, strain BCK2, active compounds read low 0.999 | S. cerevisiae deletion strains, locus YFR010W, strain ubp6, active compounds read low 1 | S. cerevisiae deletion strains, locus YGL078C, strain dbp3, active compounds read low 0.975 | S. cerevisiae deletion strains, locus YGL086W, strain mad1, active compounds read low 0.97 | S. cerevisiae deletion strains, locus YGL167C, strain pmr1, active compounds read low 0.994 | S. cerevisiae deletion strains, locus YGL173C, strain kem1, active compounds read low 0.989 | S. cerevisiae deletion strains, locus YGL227W, strain vid30, active compounds read low 0.996 | S. cerevisiae deletion strains, locus YGL240W, strain doc1, active compounds read low 1.01 | S. cerevisiae deletion strains, locus YGL248W, strain PDE1, active compounds read low 0.984 | S. cerevisiae deletion strains, locus YGL253W, strain hxk2, active compounds read low 1 | S. cerevisiae deletion strains, locus YGR078C, strain PAC10, active compounds read low 0.959 | S. cerevisiae deletion strains, locus YGR135W, strain pre9, active compounds read low 0.949 | S. cerevisiae deletion strains, locus YGR229C, strain SMI1, active compounds read low 0.956 | S. cerevisiae deletion strains, locus YGR252W, strain gcn5, active compounds read low 0.891 | S. cerevisiae deletion strains, locus YHR013C, strain ard1, active compounds read low 1.01 | S. cerevisiae deletion strains, locus YHR027C, strain rpn1, active compounds read low 1.01 | S. cerevisiae deletion strains, locus YHR030C, strain SLT2, active compounds read low 1 | S. cerevisiae deletion strains, locus YHR079C, strain IRE1 (second series), active compounds read low 0.99 | S. cerevisiae deletion strains, locus YHR094C, strain hxt1, active compounds read low 0.981 | S. cerevisiae deletion strains, locus YHR129C, strain ARP1, active compounds read low 0.969 | S. cerevisiae deletion strains, locus YHR142W, strain chs7, active compounds read low 0.985 | S. cerevisiae deletion strains, locus YHR200W, strain rpn10, active compounds read low 0.953 | S. cerevisiae deletion strains, locus YIL066C, strain RNR3, active compounds read low 0.98 | S. cerevisiae deletion strains, locus YIL073C, strain SPO22, active compounds read low 0.971 | S. cerevisiae deletion strains, locus YIL125W, strain kgd1, active compounds read low 0.981 | S. cerevisiae deletion strains, locus YIR030C, strain dcg1, active compounds read low 0.982 | S. cerevisiae deletion strains, locus YJL092W, strain hpr5, active compounds read low 1 | S. cerevisiae deletion strains, locus YJL095W, strain BCK1 (second series), active compounds read low 0.992 | S. cerevisiae deletion strains, locus YJL095W, strain BCK1, active compounds read low 0.916 | S. cerevisiae deletion strains, locus YJL115W, strain asf1, active compounds read low 1 | S. cerevisiae deletion strains, locus YJL129C, strain trk1, active compounds read low 0.935 | S. cerevisiae deletion strains, locus YJL134W, strain LCB3, active compounds read low 0.995 | S. cerevisiae deletion strains, locus YJL154C, strain vps35, active compounds read low 1.01 | S. cerevisiae deletion strains, locus YJL164C, strain tpk1, active compounds read low 0.992 | S. cerevisiae deletion strains, locus YJL166W, strain qcr8, active compounds read low 1 | S. cerevisiae deletion strains, locus YJL168C, strain set2, active compounds read low 0.977 | S. cerevisiae deletion strains, locus YJL187C, strain SWE1 (second series), active compounds read low 0.965 | S. cerevisiae deletion strains, locus YJL187C, strain SWE1, active compounds read low 1.01 | S. cerevisiae deletion strains, locus YJR043C, strain POL32, active compounds read low 0.982 | S. cerevisiae deletion strains, locus YKL009W, strain mrt4, active compounds read low 0.965 | S. cerevisiae deletion strains, locus YKL068W, active compounds read low 0.99 | S. cerevisiae deletion strains, locus YKL085W, strain MDH1 (second series), active compounds read low 0.994 | S. cerevisiae deletion strains, locus YKL085W, strain MDH1, active compounds read low 0.994 | S. cerevisiae deletion strains, locus YKL160W, strain elf1, active compounds read low 0.992 | S. cerevisiae deletion strains, locus YKR001C, strain vps1, active compounds read low 1 | S. cerevisiae deletion strains, locus YKR026C, strain gcn3, active compounds read low 0.995 | S. cerevisiae deletion strains, locus YKR091W, strain srl3, active compounds read low 1 | S. cerevisiae deletion strains, locus YLL001W, strain dnm1, active compounds read low 0.994 | S. cerevisiae deletion strains, locus YLL026W, active compounds read low 0.995 | S. cerevisiae deletion strains, locus YLL041C, strain sdh2, active compounds read low 1 | S. cerevisiae deletion strains, locus YLR027C, strain aat2, active compounds read low 1.01 | S. cerevisiae deletion strains, locus YLR039C, strain RIC1, active compounds read low 0.989 | S. cerevisiae deletion strains, locus YLR058C, strain SHM2, active compounds read low 0.989 | S. cerevisiae deletion strains, locus YLR102C, strain apc9, active compounds read low 0.968 | S. cerevisiae deletion strains, locus YLR221C, strain rsa3, active compounds read low 0.997 | S. cerevisiae deletion strains, locus YLR258W, strain gsy2, active compounds read low 1 | S. cerevisiae deletion strains, locus YLR262C, strain YPT6 (second series), active compounds read low 0.951 | S. cerevisiae deletion strains, locus YLR262C, strain YPT6, active compounds read low 0.979 | S. cerevisiae deletion strains, locus YLR268W, strain sec22, active compounds read low 0.955 | S. cerevisiae deletion strains, locus YLR320W, strain mms22, active compounds read low 0.993 | S. cerevisiae deletion strains, locus YLR330W, strain CHS5, active compounds read low 1.01 | S. cerevisiae deletion strains, locus YLR342W, strain FKS1 (second series), active compounds read low 0.983 | S. cerevisiae deletion strains, locus YLR342W, strain FKS1, active compounds read low 0.995 | S. cerevisiae deletion strains, locus YLR357W, strain rsc2, active compounds read low 0.985 | S. cerevisiae deletion strains, locus YLR370C, strain arc18, active compounds read low 0.989 | S. cerevisiae deletion strains, locus YLR371W, strain rom2, active compounds read low 0.979 | S. cerevisiae deletion strains, locus YLR384C, strain iki3, active compounds read low 1.01 | S. cerevisiae deletion strains, locus YLR418C, strain cdc73, active compounds read low 0.877 | S. cerevisiae deletion strains, locus YML016C, strain PPZ1, active compounds read low 0.994 | S. cerevisiae deletion strains, locus YML032C, strain rad52, active compounds read low 0.969 | S. cerevisiae deletion strains, locus YML120C, strain ndi1, active compounds read low 0.998 | S. cerevisiae deletion strains, locus YML124C, strain tub3, active compounds read low 0.981 | S. cerevisiae deletion strains, locus YMR058W, strain fet3, active compounds read low 0.998 | S. cerevisiae deletion strains, locus YMR078C, strain ctf18, active compounds read low 0.976 | S. cerevisiae deletion strains, locus YMR125W, strain sto1, active compounds read low 0.995 | S. cerevisiae deletion strains, locus YMR129W, active compounds read low 0.998 | S. cerevisiae deletion strains, locus YMR205C, strain PFK2, active compounds read low 0.981 | S. cerevisiae deletion strains, locus YMR223W, strain ubp8, active compounds read low 0.977 | S. cerevisiae deletion strains, locus YMR231W, strain pep5, active compounds read low 0.995 | S. cerevisiae deletion strains, locus YMR307W, strain GAS1, active compounds read low 0.92 | S. cerevisiae deletion strains, locus YNL067W, strain RPL9B, active compounds read low 0.98 | S. cerevisiae deletion strains, locus YNL071W, strain lat1, active compounds read low 1.01 | S. cerevisiae deletion strains, locus YNL209W, strain ssb2, active compounds read low 0.998 | S. cerevisiae deletion strains, locus YNL233W, strain BNI4, active compounds read low 0.977 | S. cerevisiae deletion strains, locus YNL248C, strain rpa49, active compounds read low 1 | S. cerevisiae deletion strains, locus YNL250W, strain rad50, active compounds read low 0.974 | S. cerevisiae deletion strains, locus YNL271C, strain bni1, active compounds read low 0.978 | S. cerevisiae deletion strains, locus YNL298W, strain CLA4, active compounds read low 0.963 | S. cerevisiae deletion strains, locus YNL307C, strain MCK1, active compounds read low 0.928 | S. cerevisiae deletion strains, locus YNL322C, strain KRE1 (second series), active compounds read low 0.999 | S. cerevisiae deletion strains, locus YNL322C, strain KRE1, active compounds read low 0.985 | S. cerevisiae deletion strains, locus YNR049C, strain mso1, active compounds read low 1 | S. cerevisiae deletion strains, locus YNR052C, strain pop2, active compounds read low 0.948 | S. cerevisiae deletion strains, locus YOL012C, strain htz1 0.832 | S. cerevisiae deletion strains, locus YOL147C, strain pex11, active compounds read low 0.962 | S. cerevisiae deletion strains, locus YOR001W, strain rrp6, active compounds read low 1.02 | S. cerevisiae deletion strains, locus YOR061W, strain CKA2, active compounds read low 0.993 | S. cerevisiae deletion strains, locus YOR069W, strain VPS5, active compounds read low 0.997 | S. cerevisiae deletion strains, locus YOR070C, strain gyp1, active compounds read low 1.02 | S. cerevisiae deletion strains, locus YOR080W, strain dia2, active compounds read low 0.999 | S. cerevisiae deletion strains, locus YOR083W, strain WHI5, active compounds read low 1 | S. cerevisiae deletion strains, locus YOR106W, strain vam3, active compounds read low 1 | S. cerevisiae deletion strains, locus YOR136W, strain idh2, active compounds read low 0.986 | S. cerevisiae deletion strains, locus YOR144C, strain elg1, active compounds read low 0.968 | S. cerevisiae deletion strains, locus YOR184W, strain ser1, active compounds read low 0.944 | S. cerevisiae deletion strains, locus YOR265W, strain rbl2, active compounds read low 0.993 | S. cerevisiae deletion strains, locus YOR270C, strain vph1, active compounds read low 0.987 | S. cerevisiae deletion strains, locus YOR290C, strain snf2, active compounds read low 0.984 | S. cerevisiae deletion strains, locus YOR316C, strain cot1, active compounds read low 0.974 | S. cerevisiae deletion strains, locus YPL051W, strain arl3, active compounds read low 0.998 | S. cerevisiae deletion strains, locus YPL078C, strain atp4, active compounds read low 1.01 | S. cerevisiae deletion strains, locus YPL106C, strain sse1, active compounds read low 0.995 | S. cerevisiae deletion strains, locus YPL240C, strain hsp82, active compounds read low 1 | S. cerevisiae deletion strains, locus YPR119W, strain clb2, active compounds read low 0.978 | S. cerevisiae deletion strains, locus YPR141C, strain kar3, active compounds read low 0.977 | S. cerevisiae deletion strains, locus YPR163C, strain tif3, active compounds read low 0.933 | S. cerevisiae deletion strains, locus YPR167C, strain met16, active compounds read low 0.978 | S. cerevisiae deletion strains, strain wtn01, active compounds read low 0.971 | S. cerevisiae strains, strain wild type, active compounds read low 0.993
